Screens deposited in PubChem by University of Kansas High Throughput Screening Laboratory.
mHTT-CaM PPI inh: mutant huntingtin-calmodulin interaction inhibitors – biochemical, AlphaScreen, primary screen; hit rate 3.6% among 190,000; P42858; inhibition, % at 15 µM; AID 1671202, 2021; AlphaScreen His-mHTT/GST-CaM binding, luminescence;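 also: 0% = both proteins with DMSO and 100% = one protein alone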
Target sequence (P42858 whole entry, looked up, stated change not applied): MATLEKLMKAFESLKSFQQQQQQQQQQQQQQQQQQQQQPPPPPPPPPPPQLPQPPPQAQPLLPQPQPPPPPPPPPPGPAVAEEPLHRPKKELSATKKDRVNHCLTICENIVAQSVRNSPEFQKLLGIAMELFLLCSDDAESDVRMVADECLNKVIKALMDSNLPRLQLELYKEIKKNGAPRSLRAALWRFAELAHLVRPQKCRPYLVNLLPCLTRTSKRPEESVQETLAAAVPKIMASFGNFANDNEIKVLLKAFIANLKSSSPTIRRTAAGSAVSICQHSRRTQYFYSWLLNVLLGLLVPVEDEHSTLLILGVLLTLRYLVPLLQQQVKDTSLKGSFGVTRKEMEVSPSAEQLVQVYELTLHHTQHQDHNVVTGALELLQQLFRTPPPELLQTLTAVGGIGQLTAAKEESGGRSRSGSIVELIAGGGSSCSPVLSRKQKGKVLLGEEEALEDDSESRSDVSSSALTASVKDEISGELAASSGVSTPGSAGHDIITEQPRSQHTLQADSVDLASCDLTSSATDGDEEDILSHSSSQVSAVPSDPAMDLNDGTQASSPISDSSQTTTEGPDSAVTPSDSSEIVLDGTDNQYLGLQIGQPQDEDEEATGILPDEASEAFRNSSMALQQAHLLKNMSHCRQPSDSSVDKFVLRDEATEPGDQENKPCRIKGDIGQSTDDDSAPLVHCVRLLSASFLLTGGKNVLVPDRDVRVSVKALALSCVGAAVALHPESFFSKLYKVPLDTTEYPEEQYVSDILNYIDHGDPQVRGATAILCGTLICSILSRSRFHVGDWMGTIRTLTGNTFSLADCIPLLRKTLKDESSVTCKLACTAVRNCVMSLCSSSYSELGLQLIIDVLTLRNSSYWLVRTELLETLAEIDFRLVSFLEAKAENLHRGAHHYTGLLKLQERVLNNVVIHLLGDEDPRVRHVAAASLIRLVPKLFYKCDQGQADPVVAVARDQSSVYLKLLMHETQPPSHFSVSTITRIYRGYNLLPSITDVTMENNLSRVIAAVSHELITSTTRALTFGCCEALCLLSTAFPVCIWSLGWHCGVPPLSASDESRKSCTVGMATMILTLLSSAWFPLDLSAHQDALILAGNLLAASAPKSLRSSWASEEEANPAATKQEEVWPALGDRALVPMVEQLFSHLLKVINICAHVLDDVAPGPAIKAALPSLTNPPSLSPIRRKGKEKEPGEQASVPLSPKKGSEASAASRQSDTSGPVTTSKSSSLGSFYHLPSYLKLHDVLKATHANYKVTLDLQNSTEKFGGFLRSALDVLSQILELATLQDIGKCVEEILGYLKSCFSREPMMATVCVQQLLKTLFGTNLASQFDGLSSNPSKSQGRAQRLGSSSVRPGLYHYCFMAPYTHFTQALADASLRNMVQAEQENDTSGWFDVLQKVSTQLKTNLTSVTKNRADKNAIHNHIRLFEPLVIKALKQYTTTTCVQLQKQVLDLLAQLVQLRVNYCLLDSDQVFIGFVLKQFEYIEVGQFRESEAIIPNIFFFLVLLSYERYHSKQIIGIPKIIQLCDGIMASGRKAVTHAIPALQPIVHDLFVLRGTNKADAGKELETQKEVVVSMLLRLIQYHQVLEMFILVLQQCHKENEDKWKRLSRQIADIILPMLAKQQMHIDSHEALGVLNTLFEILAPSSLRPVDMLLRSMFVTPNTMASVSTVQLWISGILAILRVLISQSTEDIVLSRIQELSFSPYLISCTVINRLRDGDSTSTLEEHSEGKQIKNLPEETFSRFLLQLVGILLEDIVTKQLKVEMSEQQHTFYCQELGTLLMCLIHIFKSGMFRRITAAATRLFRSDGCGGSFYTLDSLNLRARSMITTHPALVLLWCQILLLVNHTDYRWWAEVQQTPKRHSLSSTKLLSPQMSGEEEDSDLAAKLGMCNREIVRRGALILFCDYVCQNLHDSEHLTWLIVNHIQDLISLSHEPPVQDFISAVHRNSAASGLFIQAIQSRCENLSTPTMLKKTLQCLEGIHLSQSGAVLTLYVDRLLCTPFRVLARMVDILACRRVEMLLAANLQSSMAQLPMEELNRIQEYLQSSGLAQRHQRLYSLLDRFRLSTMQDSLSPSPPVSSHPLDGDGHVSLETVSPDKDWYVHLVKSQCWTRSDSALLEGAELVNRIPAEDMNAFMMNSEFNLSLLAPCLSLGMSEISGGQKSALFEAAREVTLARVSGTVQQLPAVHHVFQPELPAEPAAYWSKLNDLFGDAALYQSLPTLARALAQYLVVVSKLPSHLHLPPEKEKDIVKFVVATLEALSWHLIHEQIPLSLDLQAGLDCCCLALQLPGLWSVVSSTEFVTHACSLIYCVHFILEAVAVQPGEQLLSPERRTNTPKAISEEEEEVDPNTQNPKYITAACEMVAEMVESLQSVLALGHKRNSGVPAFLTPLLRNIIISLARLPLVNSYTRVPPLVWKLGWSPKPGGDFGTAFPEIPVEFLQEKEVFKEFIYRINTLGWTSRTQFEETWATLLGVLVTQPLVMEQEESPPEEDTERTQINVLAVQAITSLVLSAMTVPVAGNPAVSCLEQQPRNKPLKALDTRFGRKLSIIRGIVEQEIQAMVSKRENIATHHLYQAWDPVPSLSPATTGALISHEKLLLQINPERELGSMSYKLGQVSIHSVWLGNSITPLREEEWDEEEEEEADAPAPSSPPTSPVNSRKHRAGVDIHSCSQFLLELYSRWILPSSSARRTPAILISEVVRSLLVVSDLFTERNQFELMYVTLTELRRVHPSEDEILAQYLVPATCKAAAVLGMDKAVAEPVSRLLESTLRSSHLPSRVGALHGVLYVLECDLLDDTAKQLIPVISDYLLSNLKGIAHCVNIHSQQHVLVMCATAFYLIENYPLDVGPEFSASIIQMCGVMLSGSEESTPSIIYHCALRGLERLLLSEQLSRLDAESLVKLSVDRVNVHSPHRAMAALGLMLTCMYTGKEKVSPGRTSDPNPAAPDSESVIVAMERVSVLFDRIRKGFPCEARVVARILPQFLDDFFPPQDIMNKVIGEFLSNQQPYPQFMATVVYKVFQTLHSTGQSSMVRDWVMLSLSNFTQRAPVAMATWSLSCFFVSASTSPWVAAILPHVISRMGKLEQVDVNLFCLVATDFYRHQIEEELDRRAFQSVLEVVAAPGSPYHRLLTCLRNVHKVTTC
Pf apPOL block: Pf-apPOL inhibitors, biochemical, fluorescence; Plasmodium falciparum apicoplast DNA polymerase (apPOL); Recombinant Pf-apPOL, molecular beacon fluorescence, 1.5 h; inhibition, % at 10 µM; hit rate 0.25% among 210,000; AID 1794808, 2022
Starred values were filed as active, the others as inactive; ! = not active in a repeat. The sample as a whole holds a higher share of hits than the screen did. Rule as the data show it: active = inhibition above about 50%; inactive = the rest.

O=C(Nc1ccc([N+](=O)[O-])cc1Br)C1CC(=O)N(c2ccc(Cl)cc2)C1 (centres undefined) was read as mHTT-CaM PPI inh -7 and Pf apPOL block -6.
`FC(F)(F)c1cccc(-c2nnc(-c3ccc(Oc4cc(Cl)cc(Cl)c4)o3)o2)c1` gave Pf apPOL block 0.
`O=C(O)c1c[nH]c2cc3c(cc2c1=O)OCCO3` gave mHTT-CaM PPI inh 4 and Pf apPOL block 5.
For O=c1/c(=C/c2cccc(Oc3ccccc3)c2)sc2ncnn12 the results were mHTT-CaM PPI inh 5 and Pf apPOL block 0.
`COc1ccccc1NC(=O)Nc1ccc(Cl)c(Cl)c1` gave mHTT-CaM PPI inh -5 and Pf apPOL block -5.
Screening C=CCc1ccccc1OCC(O)CN1CCN(c2ccc(OC)cc2)CC1 (centres undefined) returned mHTT-CaM PPI inh 54*! and Pf apPOL block 0.
Cc1cccc(C(=O)N2CCc3c(c(C(=O)NCc4ccc(F)cc4)nn3C)C2)c1 was read as mHTT-CaM PPI inh 73* and Pf apPOL block -10.
Screening O=C(NCc1ccccc1F)C1CC(=O)N(C2CC3CCC2C3)C1 (centres undefined) returned mHTT-CaM PPI inh -4 and Pf apPOL block -2.
Screening COc1cc(/C=C(\C#N)c2nc3ccccc3[nH]2)c(Br)cc1O returned mHTT-CaM PPI inh 42 and Pf apPOL block -6.
For FC(F)(F)COc1nc(Cl)nc(Nc2ccccc2)n1 the results were mHTT-CaM PPI inh 86* and Pf apPOL block -4.
For Cc1cccc(OCC(=O)Nc2ccc(-c3nc4ncccc4o3)cc2)c1C the results were mHTT-CaM PPI inh 75* and Pf apPOL block 0.
`Cc1ccc(NC(=O)N2CCC(n3cnc4c(Cl)cccc4c3=O)CC2)cc1F` gave mHTT-CaM PPI inh -2 and Pf apPOL block -2.
`COc1ccc(-c2cc3nc4c(c(=O)n3[nH]2)CN(C(=O)c2ccc(C)c(F)c2)CC4)cc1` gave mHTT-CaM PPI inh 80* and Pf apPOL block 41.
`O=C(NCCCc1ccccc1)c1ccc2c(c1)NC(=O)C1CCCCN21` (centres undefined) gave mHTT-CaM PPI inh -2 and Pf apPOL block -4.
For Nc1ccc(C(=O)Nc2ccccc2)c(N)c1 the results were mHTT-CaM PPI inh 95* and Pf apPOL block -12.
COc1ccccc1NC(=S)O[C@H]1CCC12CCC(c1ccccc1)CC2 (some centres undefined) was read as mHTT-CaM PPI inh -44 and Pf apPOL block -4.
For CN(C)c1ccc(CNC(=O)CCc2conc2-c2ccccc2F)cc1 the results were mHTT-CaM PPI inh 8 and Pf apPOL block -2.
Screening Cc1cc(NS(=O)(=O)c2ccc(NC(=O)C(F)(F)F)cc2)no1 returned mHTT-CaM PPI inh -8 and Pf apPOL block -2.
COc1ccc(CNC(=O)c2cc3ccccn3c2)cc1 was read as mHTT-CaM PPI inh 7 and Pf apPOL block 0.
`CC(C)=C1SC(=O)N(CC(=O)Nc2ccc(S(N)(=O)=O)cc2)C1=O` gave mHTT-CaM PPI inh -8 and Pf apPOL block -2.
For COc1ccc(CC(=O)Nc2ccccc2)cc1OC the results were mHTT-CaM PPI inh -2 and Pf apPOL block -6.
For Cc1cccc(NC(=O)C2CCCN(c3nc4c(s3)c(C)nn4-c3ccccc3)C2)c1 (centres undefined) the results were mHTT-CaM PPI inh 0 and Pf apPOL block 4.
Cc1cccc(-n2nc(C)c3sc(N4CCC(NC(=O)C5CC5)CC4)nc32)c1 was read as mHTT-CaM PPI inh 1 and Pf apPOL block -5.
For CN(C)c1ccc(-c2ccc3oc(C4CCCN4C(=O)C4CC4)nc3c2)cc1 (centres undefined) the results were mHTT-CaM PPI inh 89* and Pf apPOL block -13.
`O=C(c1ccn2c(-c3ccccc3Br)nnc2c1)N1CCCCC1` gave mHTT-CaM PPI inh 3 and Pf apPOL block -3.
`COc1ccc(NC(=O)N2CCC3(C2)C(=O)Nc2ccccc23)c(OC)c1` (centres undefined) gave mHTT-CaM PPI inh 8 and Pf apPOL block -4.
`CN1CCc2cc(C(CNC(=O)C(=O)Nc3cccc(C(F)(F)F)c3)N(C)C)ccc21` (centres undefined) gave mHTT-CaM PPI inh 53* and Pf apPOL block -4.
Screening COc1ccc(NC(=O)Cc2ccccc2[N+](=O)[O-])cc1OC returned mHTT-CaM PPI inh 2 and Pf apPOL block 2.
For COc1cccc(C2=N/C(=C\c3ccco3)C(=O)O2)c1 the results were mHTT-CaM PPI inh 4 and Pf apPOL block 61*.
Screening O=C1OCCN1C(=O)[C@H]1[C@H](c2ccc([N+](=O)[O-])cc2)C(c2ccc(F)cc2)=NN1c1ccccc1 returned mHTT-CaM PPI inh 54* and Pf apPOL block -8.
